# Compound activity: PubChem BioAssay, several laboratories
# The list is not random: actives were taken first. Their share in the collection is about 2.2%.
# IEC-6 cytotox – IEC-6 cytotoxicity, counter-screen for KLF5 inhibitors; luminescence viability; inhibition, % at 5 µM; actives 0.78% (n = 290,000); AID 1825; in the data active means inhibition above about 22%
# Ba/F3 V617F tox – lowers viability of Ba/F3 cells expressing EpoR and JAK2V617F; ATP luminescence; inhibition, % at 5.6 µM; actives 1.1% (n = 220,000);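 active means inhibition above the campaign mean plus 3 SD over all tested compounds, cut at about 24% in these data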;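 further: cytokine-independent growth of Ba/F3 cells driven by EpoR plus mutant JAK2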
# BaF3 parental – counter-screen for JAK2V617F inhibitors: parental Ba/F3 viability inhibitors. CellTiter-Glo ATP luminescence. inhibition, % at 5.6 µM. actives 1.1% (n = 220,000);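 active means inhibition above a per-campaign cutoff, the mean inhibition of all tested compounds plus 3 SD, cut at about 27% in these data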
# APP transl inh – APP translation inhibition. SH-SY5Y APP 5'UTR-luciferase reporter, luminescence. inhibition, % at 2 µM. actives 0.82% (n = 190,000). AID 1285;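 active means inhibition above a set limit, derived from the sample mean plus 3 SD, cut at about 45% in these data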
# aSyn 5UTR inh – 5' untranslated region of α-synuclein, MLPCN primary screen | AID 1813 | actives 0.82% (n = 300,000) | inhibition, % (tested at 7.5 µM) | alpha-synuclein 5'UTR reporter, inhibitor activity; in the data active means inhibition above about 60%;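 further: H4 neuroglioblastoma cells stably carrying SNCA 5'UTR luciferase fusion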
# KLF5 inhibitor – inhibitors of KLF5 expression; DLD-1 KLF5 promoter-luciferase reporter, luminescence; inhibition, % at 5 µM; actives 0.23% (n = 290,000); AID 1700;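 active means inhibition above a per-plate limit of that plate's mean compound inhibition plus 3 SD, cut at about 60% in these data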;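 further: higher means less KLF5 promoter-driven luciferase light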
# A number is an active result; n = inactive; x = no result shown.
SMILES,IEC-6 cytotox,Ba/F3 V617F tox,BaF3 parental,APP transl inh,aSyn 5UTR inh,KLF5 inhibitor
Cc1cccc2c1NC(C)CC2C (stereo not drawn),n,n,n,n,n,n
CC(=O)OCCNc1cc(Sc2nc3ccccc3[nH]2)c2nonc2c1[N+](=O)[O-],n,n,n,79.3,n,n
CCn1c(CN(C)c2ccccc2)nc2ccccc21,n,x,x,x,n,n
CN1c2ccccc2C(C)(C)[C@]12C=Cc1cc(O)ccc1O2,n,74,61,n,n,n
C[n+]1ccccc1/C=C1\Sc2ccccc2N1CCO,n,x,x,x,n,n
CN(C)CCCN(C(=O)CCc1ccccc1)c1nc2ccc(Cl)cc2s1,n,n,n,n,109,n
CCn1cc(/C=C(\NC(=O)c2ccc(OC)cc2)C(=O)N2CCOCC2)c2ccccc21,n,x,x,x,n,n
Cc1ccc(NC(=O)/C=C/c2ccc([N+](=O)[O-])s2)c(C)c1,n,n,n,93,n,n
C=CCN(CC(=O)NCC1CCCO1)C(=O)CCC(=O)Nc1cc(C)on1 (stereo not drawn),n,n,92.9,n,n,n
Cc1cc(NC(=O)CCC(=O)N(CC(=O)NC2CCCC2)c2ccc(F)c(Cl)c2)no1,n,x,x,x,n,n
CC(=O)c1cc2c(cc1NC(=O)c1ccc(C)cc1)OCCO2,n,x,x,x,n,n
COc1ccc(C2CC(=O)C(C3NCCc4ccccc43)=C(O)C2n2cncn2)cc1 (stereo not drawn),n,n,n,n,n,n
C/C(=N\NC(=O)c1nnn(-c2nonc2N)c1CN(C)c1ccccc1)c1ccccn1,38,x,x,x,88,62
CCN1CCN(Cc2ccc(NC(=O)c3ccc(C)c(NC(=O)c4c[nH]c5cc(C(F)(F)F)ccc5c4=O)c3)cc2C(F)(F)F)CC1,x,x,x,x,113,x
CCCOc1ccc(C2=NNC(=O)CC2)cc1,n,n,n,n,77.5,n
CCn1c2ccccc2c2cc(CNCc3ccc(OC)cc3OC)ccc21,n,n,n,n,62.6,n
COc1ccc(-c2c[n+](CC(=O)c3ccccc3)c3n2CCCCC3)cc1,n,48,60,x,n,n
CN1/C(=C/c2cc[n+](C)c3ccccc23)C=Cc2ccccc21,n,76,63,n,x,n
CC(=O)Nc1ccc(OCC(=O)NC(C)C(C)C)cc1 (stereo not drawn),n,n,n,n,n,n
CCCOc1ccc2nc(NC(=O)OC)[nH]c2c1,81,78,75,86,84,n
O=C(Nc1ccc(F)cc1F)Nc1ccc(F)cc1F,n,n,56,n,n,n
COc1ccc(C2c3ccc4ccccc4c3Oc3ncn(CCCN(C)C)c(=N)c32)cc1 (stereo not drawn),n,x,x,x,90,n
COc1cccc(/C=N/Nc2cc(N3CCOCC3)ncn2)c1O,n,x,x,x,72,n
Cc1cc(C2=NNC(=NC3CC3)SC2)c(C)n1-c1ccccc1,n,n,n,76,95,n
NC(=O)CCCn1c(C(=O)c2cc(Cl)c(N)c(Cl)c2)c2ccc([N+](=O)[O-])cc2[n+]1[O-],x,x,x,x,71.4,x
SMILES,IEC-6 cytotox,Ba/F3 V617F tox,BaF3 parental,APP transl inh,aSyn 5UTR inh,KLF5 inhibitor
O=C(CSCC(=O)N1CCCCC1)Nc1nc(-c2ccccc2)c(-c2ccccc2)s1,n,n,n,n,x,n
CCN1CCN(CC2COc3ccccc3O2)CC1 (stereo not drawn),n,x,x,x,n,n
CCCCN(CCCC)C(=O)c1cc2ccccc2c(=O)o1,n,n,37,n,n,n
CC(=O)N1CCc2cc(S(=O)(=O)NCCCN3CCN(Cc4ccccc4)CC3)ccc21,n,n,n,63,n,n
CC(=O)Nc1cccc(OCC(=O)NC(C)C(C)C)c1 (stereo not drawn),n,n,n,69,n,n
CCCOc1ccc(Br)cc1CSC(=N)N,n,37.8,41.3,n,n,n
CN1/C(=C\C(=O)Nc2ccc(Br)cc2)C(C)(C)c2ccccc21,n,n,n,n,n,n
CCOc1ccc(/C=N/NC(=O)c2nnn(-c3nonc3N)c2-c2cccs2)cc1,n,x,x,x,n,n
Cc1ccc2c(c1)N(C)/C(=C/c1cccc[n+]1CCO)S2,n,x,x,x,n,n
COc1ccccc1-c1ccc(SCc2ccc([N+](=O)[O-])cc2)nn1,n,n,n,n,n,n
COc1cnc(-c2ccccn2)nc1N(C)c1ccccc1,n,x,x,x,89,n
O=C(Nc1ccncc1)c1ccc(-c2ccccc2)cc1,n,n,32.1,n,n,n
CCN1CCN(C(c2cccs2)C(C)NC(=O)c2ccccc2F)CC1 (stereo not drawn),n,n,n,n,n,n
O=C(Nc1nnc(-c2ccc3c(c2)CCCC3)o1)c1c(F)cccc1F,n,n,61.2,n,n,n
CC(=O)NC(c1ccc(C)cc1)c1cc([N+](=O)[O-])c2cccnc2c1O (stereo not drawn),n,n,n,n,n,n
COc1ccc(Cn2c(SCc3ccccc3C)nc3cc(OC)c(OC)cc3c2=N)cc1,n,n,n,n,93,n
Fc1ccc(-c2nc3ccccc3[nH]2)cc1,n,n,63,n,n,n
C/C(=N\Nc1nc(C)cc(-c2ccccc2)n1)c1ccc(O)cc1,n,x,x,x,n,n
CCc1cc(C(=O)N2CCCc3ccccc32)sc1C,n,x,x,x,n,n
CCCOc1ccc2[nH]c(C(=O)N/N=C/c3cc(OC)c(OC)c(OC)c3)cc2c1,n,x,x,x,n,n
CCOc1ccc(-n2nc3c(Cl)nnc(C)c3c2C)cc1,n,n,n,n,n,n
O=c1c2c(nc3c(-c4cccc(Br)c4)c[nH]n13)CCCC2,n,n,n,n,69,n
O=C(NCCc1ccc(Cl)cc1)C1CCC(=O)N1Cc1ccc(F)cc1 (stereo not drawn),n,n,96,n,n,n
Fc1cccc(Cl)c1CN1CCN(c2nc3ccccc3s2)CC1,n,x,x,x,n,n
N/C(=N\OC(=O)c1ccccc1Cl)c1ccncc1,n,n,n,n,n,n
SMILES,IEC-6 cytotox,Ba/F3 V617F tox,BaF3 parental,APP transl inh,aSyn 5UTR inh,KLF5 inhibitor
CC(OC(=O)C1=NNC(=O)CC1)C(=O)Nc1ncc(Cl)cc1Cl (stereo not drawn),n,n,81,n,n,n
Nc1c(C(=O)Nc2ccccc2Cl)nnn1-c1ccc2c(c1)OCCO2,n,x,x,x,n,n
CC(=O)c1ccc(NS(=O)(=O)c2cc(-c3cnc(C4CC4)o3)ccc2C)cc1,n,x,x,x,n,n
COc1cccc2sc(Nc3nnc(-c4ccc(F)cc4)o3)nc12,n,n,n,n,n,n
COC(=O)Nc1nc2ccc(C(=O)c3ccc(F)cc3)cc2[nH]1,n,51,n,x,99,n
CCc1ccc2c(c1)Sc1ccccc1CC2N1CCN(C)CC1 (stereo not drawn),x,x,x,x,n,x
CN1CC[C@@]2([C@@]34CCN(C)C3Nc3ccccc34)c3ccccc3NC12 (stereo partly drawn),x,x,x,x,n,x
COc1cccc(C(=O)C2CCCN(Cc3c(C)n(C)n(-c4ccccc4)c3=O)C2)c1 (stereo not drawn),n,n,n,x,n,n
O=C1c2cccc3c([N+](=O)[O-])ccc(c23)C(=O)N1c1nccs1,n,39,32,81,n,n
CN(C(=O)CSc1nnc(COc2ccccc2F)n1N)C1CCS(=O)(=O)C1 (stereo not drawn),x,x,x,x,n,x
CCN1CCN(C(c2cccs2)C(C)NC(=S)Nc2cccc(C)c2C)CC1 (stereo not drawn),n,n,n,x,n,n
